# In PubChem BioAssay (NCI):
# About 83,000 compounds went through this panel and 20% of them were active in at least one assay; those are over-represented in the sample as a whole.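 Assay: single dose, 48 h. Readout: percent growth (0 = no net growth; negative = cell death). Active: <10.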 A number with no mark means an inactive call. The source made the active and inactive calls.
# Tests used:
# Assay in all cases: NCI-60 one-dose screen, 48 h (100 = growth as untreated, 0 = no growth, -100 = all killed)
# Conditions in all cases: 10 µM unless noted
# SK-MEL-2 melanoma = tested on: SK-MEL-2 melanoma
# SN12C renal = tested on: SN12C renal
# UO-31 renal = tested on: UO-31 renal
# TK-10 renal = tested on: TK-10 renal
# ACHN renal = tested on: ACHN renal
# CAKI-1 renal = tested on: CAKI-1 renal
# A498 renal = tested on: A498 renal
# CCRF-CEM leukemia = tested on: CCRF-CEM leukemia
# SR leukemia = tested on: SR leukemia
# RPMI-8226 leukemia = tested on: RPMI-8226 leukemia
# OVCAR-8 ovarian = tested on: OVCAR-8 ovarian
# OVCAR-5 ovarian = tested on: OVCAR-5 ovarian
# OVCAR-4 ovarian = tested on: OVCAR-4 ovarian
# SK-OV-3 ovarian = tested on: SK-OV-3 ovarian
# IGROV1 ovarian = tested on: IGROV1 ovarian
# OVCAR-3 ovarian = tested on: OVCAR-3 ovarian
# HS 578T breast = tested on: HS 578T breast
# NCI/ADR-RES ovarian = tested on: NCI/ADR-RES ovarian
# MOLT-4 leukemia = tested on: MOLT-4 leukemia
SMILES,growth (SK-MEL-2 melanoma),growth (SN12C renal) [%],growth (UO-31 renal) [%],growth (TK-10 renal) [%],growth (ACHN renal) [%],growth (CAKI-1 renal) [%],growth (A498 renal),growth (CCRF-CEM leukemia) [%],growth (SR leukemia),growth (RPMI-8226 leukemia) [%],growth (OVCAR-8 ovarian),growth (OVCAR-5 ovarian) [%],growth (OVCAR-4 ovarian) [%],growth (SK-OV-3 ovarian),growth (IGROV1 ovarian) [%],growth (OVCAR-3 ovarian),growth (HS 578T breast) [%],growth (NCI/ADR-RES ovarian),growth (MOLT-4 leukemia) [%]
O=C1NC(=O)C(c2ccccc2)O1 (configuration not stated),90.1%,103,87.6,101,99.2,98,102%,101,93.3%,99.5,102%,106,98.2,96.6%,108,117%,117,97.8%,
CC(C)N(CCCC#N)C(C)C,121%,94,86,104,98,95.1,79.4%,86.9,108%,98.2,92.8%,96.7,88.7,110%,103,108%,86.7,121%,112
CC(CO)(CO)C(=O)O,108%,105,98.6,103,103,99,85.3%,93.5,,97.2,111%,98.2,105,105%,,106%,98.8,103%,108
CC(CC(CCC(=O)O)(c1ccccc1)c1ccccc1)N(C)C (configuration not stated),104%,99.2,91.4,98.2,106,95,95%,98.9,98.6%,109,94.4%,98.4,96.1,97.6%,107,67.3%,106,108%,107
CCN(CC)CCN1CNC(=S)NC1,95.1%,98.4,83.7,103,102,106,105%,97.8,96.4%,99.2,112%,107,109,108%,113,109%,105,106%,97.1
CCOC(=O)c1ccc(Nc2sc(C(=O)c3ccc(Br)cc3)c(N)c2C#N)cc1,21.7%,43.9,25.6,42.4,44,10.7,-8.46% (active),12.8,18.6%,18.7,29.6%,46.8,70.5,11.7%,,-6.38% (active),20.8,22%,33.5
CCOC(=O)CNC,117%,96.4,107,126,91.1,94.6,83.1%,92.3,93.2%,99.7,91.3%,97.2,96.5,106%,,111%,121,100%,103
CCN(C(C)=O)c1ccc([N+](=O)[O-])cc1,107%,105,89.7,93,113,102,82.5%,98.9,97%,93.9,99.2%,111,113,109%,107,107%,99.8,102%,95.6
CNc1ccccc1C(=O)N/N=C/C=C/c1ccccc1,3.74% (active),48.7,43.8,31.1,58.2,12.7,-8.31% (active),12,2.42% (active),25.1,6.6% (active),47.1,85.6,7.51% (active),23,-23.7% (active),16.5,3.92% (active),18.5
CC(C)(N)CO[C@H]1C[C@H]2CC[C@@]1(C)C2(C)C,108%,100,91.8,105,100,97,81.7%,105,106%,108,102%,95,104,112%,106,93.6%,81.9,103%,107
Cc1ccc(C(C)C)c(OCC(=O)O)c1,118%,100,97,107,112,110,73.6%,96.8,109%,107,101%,98.7,112,108%,,113%,101,111%,111
Cc1[nH]nc(C(N)=O)c1[N+](=O)[O-],119%,98.4,96.8,106,99.3,102,78.4%,105,84.7%,96.3,108%,104,122,101%,115,101%,87.7,102%,109
